Inconclusive results are not listed. Where a call stands in place of a potency, no number is given. Calls of active or inactive are those of the source. Calls follow the shape of the dose curve; as a rule, active = well fitted activation curve with a large enough effect; inconclusive = small, poorly fitted or top-dose-only effect; inactive = flat fitted curve, though single readings scatter.
These compounds were tested against Pyruvate kinase PKM (Homo sapiens) (UniProt P14618) (assay: Confirmation Concentration-Response Assay for Activators of Human Muscle isoform 2 Pyruvate Kinase: for Probe SAR). Conditions: purified PKM2, ATP generation, Kinase-Glo luminescence; series mostly up to 57.5 µM.
Pyruvate kinase PKM (Homo sapiens), sequence (P14618 whole entry, looked up, canonical isoform): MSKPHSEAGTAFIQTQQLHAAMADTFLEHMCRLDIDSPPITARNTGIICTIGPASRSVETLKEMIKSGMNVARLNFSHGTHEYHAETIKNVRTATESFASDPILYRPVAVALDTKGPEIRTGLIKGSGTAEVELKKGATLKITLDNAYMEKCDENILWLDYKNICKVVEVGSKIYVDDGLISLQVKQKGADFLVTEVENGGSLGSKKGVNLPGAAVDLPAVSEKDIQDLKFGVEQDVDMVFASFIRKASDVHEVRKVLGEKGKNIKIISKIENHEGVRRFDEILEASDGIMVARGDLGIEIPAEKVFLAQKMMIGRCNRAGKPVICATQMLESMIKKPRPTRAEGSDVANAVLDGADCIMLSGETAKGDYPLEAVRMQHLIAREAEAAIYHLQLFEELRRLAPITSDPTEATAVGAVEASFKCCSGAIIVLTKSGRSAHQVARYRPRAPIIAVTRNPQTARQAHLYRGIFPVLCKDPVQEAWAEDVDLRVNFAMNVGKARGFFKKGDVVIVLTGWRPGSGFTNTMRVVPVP
How it was run: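 Purified hPK-M2 at 0.1 nM final converted ADP (0.1 mM) and PEP (0.5 mM) to ATP over 1 hour at room temperature in imidazole buffer, pH 7.2. ATP formed was measured by Kinase-Glo luminescence, normalized to no-enzyme and uninhibited controls.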
For `O=C1CCc2cc(S(=O)(=O)Nc3ccccc3-c3ccccc3)ccc2N1`, the Potency was “inactive”. In the case of `Cc1cc2c(s1)c1cnn(Cc3c(Cl)ccc(C)c3F)c(=O)c1n2C`, the Potency was 1.26 µM (active). In the case of `Cc1ccc(NS(=O)(=O)c2ccc3ccccc3c2)cc1C`, the Potency was 41.1 µM (active). With `CC(=O)Nc1cccc(OC2=NS(=O)(=O)c3ccccc32)c1` the Potency was “inactive”. With `Cc1ccc(NS(=O)(=O)c2ccc(F)cc2)cc1C` the Potency was 25.9 µM (active). For `O=C1c2ccccc2C(=O)N1c1cccc(=O)[nH]1`, the Potency was “inactive”. In the case of `O=C1CCc2cc(S(=O)(=O)Nc3ccc4c(c3)OCCO4)ccc2N1`, the Potency was 20.6 µM (active). `O=C1c2ccccc2C(=O)N1Cc1ccccn1` was tested, and the Potency was “inactive”. In the case of `Cc1ccc(NS(=O)(=O)c2ccc3c(c2)NC(=O)CO3)cc1C`, the Potency was 20.6 µM (active). For `Cc1ccc(-c2nc3ccccn3c2Nc2ccccc2C)o1`, the Potency was “inactive”. With `CSc1cc2c(s1)c1cnn(Cc3cccc(O)c3)c(=O)c1n2C` the Potency was 0.0411 µM (active). With `O=[S+]1([O-])N=C(Oc2cccnc2)c2ccccc21` the Potency was “inactive”. `O=S1(=O)N=C(Oc2ccccc2Cl)c2ccccc21` was tested, and the Potency was “inactive”. In the case of `COc1cc(F)c(S(=O)(=O)N2CCN(S(=O)(=O)c3ccco3)CC2)c(F)c1`, the Potency was 0.183 µM (active). For `CCSC1=NS(=O)(=O)c2ccccc21`, the Potency was “inactive”. With `COc1cc(N2C(=O)c3ccccc3C2=O)c2ncccc2c1` the Potency was “inactive”. With `O=S1(=O)N=C(Oc2cccc(C(F)(F)F)c2)c2ccccc21` the Potency was “inactive”. In the case of `O=C1c2ccccc2C(=O)N1c1nccs1`, the Potency was “inactive”. For `Cc1ccc2nc(-c3ccc(C)o3)c(Nc3ccc(Cl)cc3)n2c1`, the Potency was “inactive”. In the case of `O=C1c2ccccc2C(=O)N1c1cccc2ncccc12`, the Potency was “inactive”. With `Cc1ccc(NS(=O)(=O)c2cc3c(cc2C)NC(=O)CO3)cc1C` the Potency was 0.58 µM (active). For `O=C1CCc2cc(S(=O)(=O)Nc3ccccn3)ccc2N1`, the Potency was “inactive”. For `Cc1ccn2c(NC3CCCCC3)c(-c3ccc(C)o3)nc2c1`, the Potency was “inactive”. For `N#Cc1ccc(OC2=NS(=O)(=O)c3ccccc32)cc1`, the Potency was “inactive”. `O=S1(=O)N=C(Oc2ccccc2-c2ccccc2)c2ccccc21` was tested, and the Potency was “inactive”. In the case of `N#Cc1cccc(OC2=NS(=O)(=O)c3ccccc32)c1`, the Potency was “inactive”. For `O=C1CCc2cc(S(=O)(=O)Nc3cccc(Br)c3)ccc2N1`, the Potency was 0.259 µM (active). For `Cc1ccc(NC(=O)c2ccc3c(c2)CCC(=O)N3)cc1C`, the Potency was “inactive”. With `Cc1ccc(NS(=O)(=O)c2ccc3c(c2)CCC(=O)N3)cc1C` the Potency was 0.651 µM (active). With `O=C1c2ccccc2C(=O)N1c1ncccc1O` the Potency was “inactive”. `COc1cc(F)c(S(=O)(=O)N2CCN(S(=O)(=O)c3cccs3)CC2)c(F)c1` was tested, and the Potency was 0.0366 µM (active). In the case of `O=C1CCc2cc([S+](=O)([O-])NC3CCOCC3)ccc2N1`, the Potency was “inactive”. `COc1ccc(OC2=NS(=O)(=O)c3ccccc32)cc1` was tested, and the Potency was “inactive”. For `Cc1ccc(-c2nc3ccc(Cl)cn3c2Nc2ccccc2)o1`, the Potency was “inactive”. With `CCNc1cccc(S(=O)(=O)N2CCCN(S(=O)(=O)c3ccc4c(c3)OCCO4)CC2)c1` the Potency was 0.206 µM (active). With `O=C1c2ccccc2C(=O)N1c1cccc(O)c1` the Potency was “inactive”. `Cc1ccc(Nc2c(-c3ccc(C)s3)nc3ccccn23)cc1` was tested, and the Potency was 14.6 µM (active).

Reference: PubChem BioAssay AID2533 (National Center for Advancing Translational Sciences (NCATS), 2010)
Also: nearly all actives have a fitted effect of over 60% in size.
Potency is read from the fitted curve at half-maximal effect.
